Among all 300,000 compounds or so, about 2,400 (0.8%) were called active. This is one part of a sample in which actives are shown more often than they occur.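 Rule for the calls: active = Every replicate reaches about 75%, or at least half do and their mean reaches it too (limit read from the data); inconclusive = At least half of replicates reach the limit but their mean does not; inactive = Under half of replicates reach the limit.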
test: INS-1E beta cell survival under cytokines – luminescence, primary screen (AID 435005); conditions: INS-1E cytokine-induced death, ATP luminescence, 48 h; hits give high values; percent of positive-control rescue, neutral wells zero; concentration not given here;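 note: 0% = cytokine-treated negative control wells and 100% = positive control rescue; higher means more ATP so stronger rescue from cytokine killing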

| SMILES | protection from apoptosis |
| --- | --- |
| COc1ccc(-c2csc(NC(=O)COC(=O)Cc3ccc(Cl)cc3Cl)n2)cc1 | 2.13% (inactive) |
| Fc1cc(F)c2nc(Nc3nc4c(F)cccc4s3)sc2c1 | 103% (active) |
| COc1ccccc1/C=N/Nc1nc(C)c(C(C)=O)s1 | 1.33% (inactive) |
| COc1cc(/C=C/C(=O)OCC(=O)c2ccccc2)cc(OC)c1OC | -3.69% (inactive) |
| Cc1c(Cl)c([N+](=O)[O-])nn1Cc1ccc(C(=O)N/N=C\c2cc(Cl)ccc2O)o1 | 89.7% (active) |
| CCc1cccc(CC)c1NC(=S)Nc1ccc2cn[nH]c2c1 | -5.93% (inactive) |
| CCOC(=O)c1ccc(NC(=O)c2cccnc2)cc1 | 112% (active) |
| Cc1cc(NC(=O)COC(=O)/C=C/c2ccc(C)o2)no1 | -0.145% (inactive) |
| Cc1cccc(NC(=S)Nc2ccc3cn[nH]c3c2)c1 | 124% (active) |
| CN(C)CCCN(C(=O)c1ccc(S(=O)(=O)N2CCCc3ccccc32)cc1)c1nc2ccc(F)cc2s1 | -11.6% (inactive) |
| Nc1nonc1-n1nnc(C(=O)N/N=C\c2ccncc2)c1CN1CCCCC1 | -8.98% (inactive) |
| O=C(c1cccnc1)N(c1cc2sc(=O)oc2c2ccccc12)S(=O)(=O)c1ccccc1 | 81.4% (active) |
| O=C(Nc1cc(S(=O)(=O)Nc2ccc(Cl)cc2)ccc1O)c1ccc(F)cc1F | 3.17% (inactive) |
| Cc1ccc2c(c1)NC(=O)[C@@]1(C)[C@@H](c3ccccc3)[C@H]3COc4ccc(Cl)cc4[C@@H]3N1C2=O | -5.63% (inactive) |
| CCCN(CC(=O)NC(=O)NC1CCCCC1)CC(=O)Nc1cc(Cl)ccc1Cl | -6.07% (inactive) |
| O=C(CNC(=O)c1n[nH]c2ccccc12)Nc1cc(Cl)ccc1Cl | -6.41% (inactive) |
| CSc1ccc(NC(=O)/C=C/C(=O)O)cc1 | -4.41% (inactive) |
| COc1ccc(C2(c3ccc(OC)cc3)NC(=O)N(CC(=O)Nc3cc(C)on3)C2=O)cc1 | -3.35% (inactive) |
| Cc1oc2c(c1C(=O)N1CCOCC1)C(=O)c1ccccc1C2=O | 108% (active) |
| C/C(=N\NC(=O)c1ccccc1F)c1ccccn1 | 92% (active) |
| Cc1cccc2nc(CSc3nc4[nH]ncc4c(=O)n3-c3cccc(Cl)c3)cc(=O)n12 | 92.7% (active) |

| SMILES | protection from apoptosis |
| --- | --- |
| O=S(=O)([N-]c1nc2ccccc2nc1-[n+]1ccc(Cc2ccccc2)cc1)c1ccc(Br)s1 | 118% (active) |
| CC(=O)N1CCCc2cc(S(=O)(=O)N3CCCC(C(=O)NCc4ccc(Cl)cc4)C3)ccc21 (centres undefined) | 4.03% (inactive) |
| CCNc1nc(-c2cc3ccccc3o2)cs1 | -12.4% (inactive) |
| N#Cc1cccc(Nc2c3c(nc4ccccc24)CCCC3)c1 | 10.5% (inactive) |
| COC(=O)[C@]1(Cc2ccccc2)N[C@H](CN(C)S(=O)(=O)c2ccc(OC(F)(F)F)cc2)[C@@H]2C(=O)N(Cc3ccccc3)C(=O)[C@@H]21 | 10.5% (inactive) |
| CN(CCc1ccccn1)C(=O)c1ccc(OC2CCN(Cc3ccccn3)CC2)cc1 | 0.235% (inactive) |
| CC(C)CC(=O)N1CCN(Cc2cccc(Cl)c2)CC1 | 3.65% (inactive) |
| Cc1ccc(S(=O)(=O)Nc2nc(C)cc(N/N=C/c3ccc(O)cc3)n2)cc1 | -0.0503% (inactive) |
| CC1O[C@H](OC2C(COC3OC(CO)C(O)[C@H](O)C3O)OC(OC3CC[C@]4(C)C(CC[C@@]5(C)[C@@H]4C=C[C@]46OC[C@@]7(CCC(C)(C)C[C@H]74)C(O)C[C@@]56C)C3(C)C)C(O)C2O)C(O)C(O)C1O (some centres undefined) | -6.92% (inactive) |
| COc1cc(OC)cc(C(=O)NNC(=O)Cc2cccs2)c1 | -2.67% (inactive) |
| CC(Sc1ccccc1F)C(=O)Nc1cccc(S(=O)(=O)N2CCOCC2)c1 (centres undefined) | -3.25% (inactive) |
| O=C(NCCc1ccc(C(F)(F)F)cc1)c1ccc2c(c1)OCO2 | 5.32% (inactive) |
| COc1cccc(CC(=O)Nc2nc(-c3ccc(OC)c(OC)c3)cs2)c1 | -4.99% (inactive) |
| CCCOc1ccc(Cc2c(Cl)nc(SC)nc2NC)cc1 | 82.7% (active) |
| CCOc1ccc(S(=O)(=O)N2CCCCC2)cc1NC(=O)CN1CCCC1c1cccs1 (centres undefined) | 108% (active) |
| O=C(Nc1ccon1)c1nc[nH]c1C(=O)NCc1ccccc1 | 2.59% (inactive) |
| Cc1ccccc1NC(=O)CSC(=O)c1ccccc1 | -2.98% (inactive) |
| CN1CCN(c2nc3c(c(=O)[nH]c(=O)n3C)n2Cc2cccc3ccccc23)CC1 | 2.14% (inactive) |
| Cc1ccc(S(=O)(=O)N2CCN(C)CC2)cc1 | 4.63% (inactive) |
| CCCSc1ccc([C@H]2N[C@@](Cc3ccccc3)(C(=O)OC)[C@H]3C(=O)N(C)C(=O)[C@@H]23)cc1 | -4.97% (inactive) |
| Clc1ccc(C[n+]2cc(-c3ccccc3)n3c2CCC3)cc1 | -17.9% (inactive) |

| SMILES | protection from apoptosis |
| --- | --- |
| COc1ccc(-c2nc3cnccn3c2NC2CCCCC2)cc1-c1cccc(Cl)c1 | -8.81% (inactive) |
| COc1ccc(Sc2nc(-c3ccccc3)ncc2OC)cc1 | -2.84% (inactive) |
| COC(=O)c1ccccc1NC(=S)NC(=O)c1ccccc1F | 1.17% (inactive) |
| O=C(COC(=O)COc1ccccc1F)Nc1cccc(S(=O)(=O)N2CCCCC2)c1 | -4.07% (inactive) |
| CCOc1ccccc1Nc1nnc(SCC(=O)NCC2CCCO2)s1 (centres undefined) | -3.28% (inactive) |
| C#CCOCCOCCOCCNc1nc(N2CCN(C(=O)[C@H](CCC(=O)O)n3cc(CN)nn3)CC2)nc(N2CCN(C(=O)[C@H](CCC(=O)O)n3cc(CN)nn3)CC2)n1 | -5.06% (inactive) |
| C=CC[C@H](CC(=O)OC(C)(C)C)C(=O)OC[C@H]1CCCN1C(=O)[C@H](CC=C)CC(=O)N(CCO)Cc1ccccc1 | 5.16% (inactive) |
| COc1ccc2nc3n(c(=O)c2c1)-c1ccc(Cl)cc1C(=O)NC3Cc1ccccc1 (centres undefined) | 5.15% (inactive) |
| Cc1ccc(S(=O)(=O)N2CCN(c3ncnc4ccccc34)CC2)cc1 | 102% (active) |
| O=C(CSc1nnc(N2CCOCC2)n1-c1cccc(F)c1)N1CCN(c2ccccn2)CC1 | -0.686% (inactive) |
| Fc1ccc2cnc(-c3ccccc3)cc2c1 | -4.87% (inactive) |
| COc1ccc(C(=O)NCC2CCCCC2)cc1S(=O)(=O)N1CCCC1 | -0.303% (inactive) |
| COc1ccc(C(CCNCc2ccccc2F)c2ccc(F)cc2)cc1 (centres undefined) | 1.89% (inactive) |
| COc1ccccc1NC(=O)CCCc1c[nH]c2ccccc12 | 6.21% (inactive) |
| Cc1ccc(NS(=O)(=O)c2ccc(C(C)C)cc2)cc1S(=O)(=O)N1CCOCC1 | 4.91% (inactive) |
| CCCCCCc1ccc(O)cc1O | -5.91% (inactive) |
| Oc1ccc(N=Nc2nccs2)c(O)c1 | 98.3% (active) |
| O=C(COC(=O)c1n[nH]c2ccccc12)Nc1ccccc1Br | 2.52% (inactive) |
| CCCN(CC(=O)Nc1ccccc1C)C(=O)c1ccc2[nH]c3c(c2c1)CC(C)CC3 (centres undefined) | 8.11% (inactive) |
| CN(C)C(=O)COC(=O)c1cccc(S(=O)(=O)N2CC3(C)CC2CC(C)(C)C3)c1 (centres undefined) | -3.78% (inactive) |
| N#Cc1ccc(Oc2cc(C(F)(F)F)nc(-c3ccccn3)n2)cc1 | -3.82% (inactive) |

| SMILES | protection from apoptosis |
| --- | --- |
| Cc1cc(C)c[n+](-c2nc3ccccc3nc2[N-]S(=O)(=O)c2cccs2)c1 | -3.34% (inactive) |
| CCOC(=O)Cn1c(-c2cccnc2Cl)nc2ccccc21 | -2.69% (inactive) |
| Cc1noc(C)c1NC(=O)Nc1cccc2c1O[C@H](CN(C)S(=O)(=O)c1c(C)noc1C)[C@@H](C)CN([C@H](C)CO)C2=O | 1.37% (inactive) |
| CCOC(=O)c1ccc(NC(=O)Cn2cnc3cc(C)c(C)cc32)cc1 | 105% (active) |
| O=C1/C(=C\c2cccnc2)CN(Cc2ccccc2)C/C1=C\c1cccnc1 | 83.8% (active) |
| CN(Cc1cccnc1)C(=O)c1cc(COc2ccc3ncccc3c2)on1 | 101% (active) |
| COc1cc(OC)c(N2CC(C(=O)Nc3cc(Cl)ccc3N3CCOCC3)CC2=O)cc1Cl (centres undefined) | 26.3% (inactive) |
| NS(=O)(=O)c1ccc2nc(NC(=O)C3=COCCO3)sc2c1 | -1.35% (inactive) |
| CCOC(=O)COc1ccc([N+](=O)[O-])cc1 | -8.02% (inactive) |
| O=C(N[C@@H]1C/C=C\C[C@@H](CC(=O)N(CCO)Cc2ccccc2)C(=O)N[C@H](Cc2ccccc2)COC1=O)OCC1c2ccccc2-c2ccccc21 | 50.5% (inactive) |
| CC1(C)CC[C@@]2(C(=O)O)C(C1)C1=CCC3[C@@]4(C)CC[C@H](O)C(C)(C)C4CC[C@@]3(C)[C@]1(C)C[C@H]2O (some centres undefined) | 22.4% (inactive) |
| CCCc1ccc(-c2csc(NC(=O)Cc3cccs3)n2)cc1 | 6.06% (inactive) |
| C#CCOCCOCCOCCNc1nc(N2CCN(C(=O)[C@H](CCCN=C(N)N)n3cc(C(N)[C@@H](C)CC)nn3)CC2)nc(N2CCN(C(=O)[C@H](CO)n3cc([C@@H](N)C(C)C)nn3)CC2)n1 (some centres undefined) | -10.4% (inactive) |
| Cc1occc1C(=O)Nc1cccc(S(=O)(=O)N2CCOCC2)c1 | -3.05% (inactive) |
| CC(C)OCCCNC(=O)c1cc(Sc2ccc(F)cc2)nc2ccccc12 | 0.00619% (inactive) |
| O=C(CNC(=O)c1ccco1)NNC(=O)c1ccc(Br)cc1 | -6.27% (inactive) |
| CC(=O)Nc1ccc(Nc2c3ccccc3nc3ccccc23)cc1 | 88.6% (active) |
| O=[N+]([O-])c1ccc(O)c(/C=N/Nc2ccccc2[N+](=O)[O-])c1 | 36.9% (inactive) |
| CCn1nc(C(=O)Nc2ccc(N3CCOCC3)cc2)c2ccccc2c1=O | -0.317% (inactive) |
| CCn1c(=N)n(CC(=O)c2cccc(OC)c2)c2ccccc21 | -5.87% (inactive) |
| O=C(Nc1cccc(S(=O)(=O)NC2=NCCC2)c1)c1ccc(F)cc1F | -5.38% (inactive) |

— PubChem BioAssay AID435005 (Broad Institute, 2010)
